Measured values taken from PubChem BioAssay (NCI).
The panel holds about 83,000 compounds, 20% with a hit somewhere; the sample as a whole holds those more often.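 Each cell line was grown in a 96-well plate and treated with one concentration of compound for 48 hours. Values below 10 were considered active.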 A number with no mark means an inactive call. Activity calls are given as the source filed them.

Columns and labels:
Experiment in all cases: NCI-60 one-dose screen, 48 h (100 = growth as untreated, 0 = no growth, -100 = all killed)
Conditions in all cases: 10 µM
DU-145 prostate = system: DU-145 prostate
K-562 leukemia = system: K-562 leukemia
MALME-3M melanoma = system: MALME-3M melanoma
MDA-MB-231 breast = system: MDA-MB-231 breast
RXF 393 renal = system: RXF 393 renal
SF-268 CNS = system: SF-268 CNS
SF-295 CNS = system: SF-295 CNS
SF-539 CNS = system: SF-539 CNS
UACC-257 melanoma = system: UACC-257 melanoma
M14 melanoma = system: M14 melanoma
HCT-15 colon = system: HCT-15 colon
HT29 colon = system: HT29 colon
SNB-75 CNS = system: SNB-75 CNS
SNB-19 CNS = system: SNB-19 CNS
PC-3 prostate = system: PC-3 prostate
SK-MEL-5 melanoma = system: SK-MEL-5 melanoma
UACC-62 melanoma = system: UACC-62 melanoma
LOX IMVI melanoma = system: LOX IMVI melanoma
SK-MEL-28 melanoma = system: SK-MEL-28 melanoma

SMILES	growth (DU-145 prostate)	growth (K-562 leukemia)	growth (MALME-3M melanoma)	growth (MDA-MB-231 breast)	growth (RXF 393 renal)	growth (SF-268 CNS)	growth (SF-295 CNS)	growth (SF-539 CNS)	growth (UACC-257 melanoma)	growth (M14 melanoma)	growth (HCT-15 colon)	growth (HT29 colon)	growth (SNB-75 CNS)	growth (SNB-19 CNS)	growth (PC-3 prostate)	growth (SK-MEL-5 melanoma)	growth (UACC-62 melanoma)	growth (LOX IMVI melanoma)	growth (SK-MEL-28 melanoma)
COc1ccc(/C(=N\N)C(=O)c2ccccc2)cc1 (tested in a mixture with another compound)	108%	101%	106%	102%	96.9%	96.2%	89%	114%	90.8%	124%	91.1%	87.7%	93.2%	94%	90.8%	97.3%	92.8%	97.8%	102%
CC(=O)Nc1ccc(S(=O)(=O)c2ccnc3cc(Cl)ccc23)cc1	53.7%	78.9%	66.5%	88.3%	66.7%	82.8%	97.2%	99.5%	64.4%	95.3%	63.8%	93.7%	76.5%	102%	96%	71.8%	77.7%	73.7%	78.1%
COc1ccc(-c2nn(-c3cccc(Cl)c3)cc2-c2nc(N)[nH]c(=O)c2C#N)cc1	102%	28.3%	37.4%	62.9%	63.4%	68.8%	38.6%	75.6%	94%	55.8%	65.4%	86.5%	68.9%	60.3%	75.5%	67.6%	58.8%	63%	90.4%
N#CC1=CC2CN(Cc3ccccc3)C1C1C(=O)N(c3ccccc3)C(=O)C21 (stereo not drawn)	105%	92.4%	111%	106%	103%	107%	98.7%	98.5%	97.5%	86.4%	96.5%	103%	91.1%	101%	101%	93.3%	90.7%	89.2%	102%
Cc1cccc(N=Cc2ccccc2O)c1C	126%	98.3%	91.7%	102%	110%	116%	106%	102%	94.6%	105%	108%	97.7%	97.3%	90.5%	94.6%	103%	95.2%	–	106%
COc1cc(/C=C2\CCCC3=C2N=C2SC(C)=CN2C3c2cc(OC)c(OC)c(OC)c2)cc(OC)c1OC (stereo not drawn)	-26.9% (active)	20.4%	4.83% (active)	18.9%	-71.9% (active)	14.7%	2.48% (active)	7.53% (active)	-27% (active)	2.47% (active)	-65.4% (active)	-49.1% (active)	59.4%	52.7%	44.5%	-71.6% (active)	–	-70.4% (active)	-51.6% (active)
Cc1ccc(C(=O)C2C(=O)C3CCC2C3)cc1 (stereo not drawn)	121%	102%	121%	107%	109%	108%	101%	106%	94.1%	111%	106%	108%	93.7%	95.7%	94.2%	102%	98.9%	95.4%	99.6%
CC(C)(C)c1ccc(S(=O)(=O)N[C@H]2CC[C@H]3[C@@H]4CCc5cc(OS(=O)(=O)O)ccc5[C@H]4CC[C@]23C)cc1	63.3%	22%	41.8%	26.4%	9.08% (active)	51.2%	44.7%	82.4%	68.2%	54.2%	35.4%	–	61.6%	92.3%	27.5%	52.5%	62%	–	77.5%
